This excerpt belongs to a sample that is enriched for hits.
LmPK inhibitor – qHTS Assay for Inhibitors of Leishmania Mexicana Pyruvate Kinase (LmPK) | AID 1721, 2009 | Q27686 | purified LmPK, Kinase-Glo ATP luminescence, 1 h | Potency, µM (doses to about 57.5 µM), for the others: at the top dose activity change, negative = inhibition, usual class: inhibitors | actives 0.37% (n = 290,000); also: potency is read from the fitted curve at half-maximal effect; % is scaled to controls: 0 for no effect and ±100 for the full control effect
Target sequence (Q27686 whole entry, looked up): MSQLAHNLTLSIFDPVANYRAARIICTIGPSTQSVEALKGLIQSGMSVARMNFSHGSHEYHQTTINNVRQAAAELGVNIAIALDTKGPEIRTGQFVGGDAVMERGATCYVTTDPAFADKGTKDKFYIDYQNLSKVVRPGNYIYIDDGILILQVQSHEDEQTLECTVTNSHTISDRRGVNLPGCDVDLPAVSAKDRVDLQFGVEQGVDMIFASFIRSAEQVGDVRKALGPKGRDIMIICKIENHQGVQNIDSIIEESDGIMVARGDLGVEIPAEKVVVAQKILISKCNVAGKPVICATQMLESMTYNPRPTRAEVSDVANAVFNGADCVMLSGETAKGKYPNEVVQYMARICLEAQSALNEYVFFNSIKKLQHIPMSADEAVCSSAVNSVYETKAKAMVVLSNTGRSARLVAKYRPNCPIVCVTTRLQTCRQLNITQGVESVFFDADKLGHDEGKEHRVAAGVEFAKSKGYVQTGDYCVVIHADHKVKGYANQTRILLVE
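In 50 mM imidazole pH 7.2 with 7 mM MgCl2, LmPK (0.1 nM) turned over PEP (0.5 mM) and ADP (0.1 mM) for 1 h at room temperature. Luciferase read-out of ATP.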
Giardia FBPA inh – qHTS Assay for Inhibitors of Fructose-1,6-bisphosphate Aldolase from Giardia Lamblia | A8B2U2 | purified Giardia FBPA | Potency, µM (titrated, usually from 59.6 µM), inactives show at the highest dose activity, negative = inhibition, most hits filed as inhibitors | actives 0.71% (n = 290,000); also: potency is read from the fitted curve at half-maximal effect; % is scaled to controls: 0 for no effect and ±100 for the full control effect; nearly all actives have a fitted effect of over 55% in size
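40 nM FBPA preincubated 10 min at RT with compound (up to 57.5 uM final), then substrate plus GAPDH/TPI/NAD/arsenate coupling and diaphorase/resazurin added. Fluorescence read after 20 min at RT, 525/598 nm.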
Shiga toxin inh – A qHTS for Small Molecule Inhibitors of Shiga Toxin. Vero cells, Shiga toxin protein synthesis inhibition reporter. inhibition, % at 38.7 µM. actives 9.2% (n = 290,000). AID 2315, 2010; in the data active = inhibition mostly above about 28%, no sharp cut-off; inactive = mostly below about 43%; also: 0% is about no effect
RE007 growth inh – qHTS Assay for Inhibitors of the HIV-1 protein Vpr. S. pombe RE007 Vpr strain, BacTiter-Glo ATP luminescence, 24 h. Potency, µM (doses to about 92.2 µM), without a hit: at the top dose activity change, negative = less growth, hits mostly inhibitors. actives 0.21% (n = 360,000); active = well fitted falling curve with a large enough effect; inconclusive = small, poorly fitted or top-dose-only effect; inactive = no such curve, though single readings can be large or run the other way; also: potency is read from the fitted curve at half-maximal effect; % is scaled to controls: 0 for no effect and ±100 for the full control effect; nearly all actives have a fitted effect of over 50% in size
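Fission yeast strain RE007, carrying one chromosomally integrated HIV-1 vpr copy, was seeded at OD 0.01 in PMG+AL medium with 23 nL pinned compound. After 24 h at 30 °C and 99% humidity, viability was read by BacTiter-Glo luminescence.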
Cycloheximide cs – Cycloheximide Counterscreen for Small Molecule Inhibitors of Shiga Toxin; cell reporter, cycloheximide protein synthesis inhibition counterscreen; actives 12% (n = 300,000); max response, %; in the data active = max response mostly above about 13%, no sharp cut-off; inactive = mostly below about 14%; also: read at 38.3 µM for the half of the compounds with a filed dose; 0% is about no effect
Tb PYK inh – qHTS of Trypanosoma Brucei Inhibitors | AID 624173, 2012 | actives 0.12% (n = 410,000) | TbPYK enzyme, Kinase-Glo Plus ATP luminescence, 45 min | Potency, µM (titrated, usually from 76.8 µM), for the others: at the highest dose activity, negative = inhibition, usual class: inhibitors | pyruvate kinase (Trypanosoma brucei), Q57TT1; also: potency is read from the fitted curve at half-maximal effect; % is scaled to controls: 0 for no effect and ±100 for the full control effect; nearly all actives have a fitted effect of over 50% in size
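Enzyme and substrate buffer are dispensed first and compound is pin-transferred. ADP at 130 uM final then starts the reaction, which runs 45 min at room temperature. Detection reagent is added for 10 min before luminescence is imaged.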
Numbers without * were called inactive; ? = inconclusive; / = no result shown; + = active, no number; [ ] = dose if it differs, or a comment. Unless noted, calls follow the shape of the dose curve; as a rule, active = well fitted curve in the direction sought with a large enough effect; inconclusive = small, poorly fitted or top-dose-only effect, or another doubt; inactive = no such curve, though single readings can be large; an effect the other way counts as inactive or inconclusive.

SMILES	LmPK inhibitor	Giardia FBPA inh	Shiga toxin inh	RE007 growth inh	Cycloheximide cs	Tb PYK inh
COC(=O)[C@@]1(Cc2ccccc2)[C@H]2C(=O)N(C)C(=O)[C@H]2[C@H]2CN=C(SC)N21	/	/	/	-16%	/	-3%
Fc1ccc(OCc2nc(-c3ccc(Br)o3)no2)c(F)c1	-6%	-2%	62*	1%	18*	0%
Cc1ccc(C2=NN3C(=O)c4ccccc4C3C2)cc1 (stereo not given)	0%	-2%	57*	-25%	55*	0%
Fc1ccc(NCc2ccccc2F)cc1Cl	-1%	/	38	2%	13	3%
O=C(CCSc1ccc(Cl)cc1)NC1CCCC1	-4%	1%	-2	2%	-1	-5%
COc1ccc(CNC(=O)CSc2ncc3c(n2)-c2ccc(Cl)cc2N(Cc2ccccc2)S3(=O)=O)cc1	/	/	/	/	/	-11%
CC(C)Oc1cccc(NC(=O)c2ccccc2C(F)(F)F)c1	/	/	/	/	/	2%[157 µM]
COc1ccc(C(=O)NCCC2=CCCCC2)cc1OC1CCN(C(C)C)CC1	0%	-1%	42*	-11%	42*	-9%
Cc1cc(C)c(-c2nc3ccccc3s2)[nH]1	-6%	-25%	96*	?	32*	-27%
C/C(=N\NC(=O)COc1ccc(C(C)(C)C)cc1)c1ccc(-n2ccnc2)cc1	3%	2%	31	-4%	31*	-12%
O=C(CCl)N=c1sccn1Cc1ccc(Cl)cc1Cl	9%	1%	18	12%	28*	-1%
Cc1ccccc1NC(=O)Cn1c(=O)n(CCCC(=O)NCc2ccc3c(c2)OCO3)c(=O)c2ccccc21	/	/	/	/	/	4%
CC(=O)N(/N=C1\Sc2ccccc2C1=O)c1cccc(C)c1	-4%	0%	142*	-2%	58*	-4%
CCOc1ccccc1-c1nnc2n1N=C(c1ccc(OC)c(OC)c1)CS2	/	-3%	-13	/	2	/
CCCCn1nnc(NC(=O)c2ccc(-c3ccccc3)cc2)n1	-2%	-1%	+	11%	41*	4%
Cc1ccc(NS(=O)(=O)c2ccc(-c3cc(C)no3)cc2)c(C)c1	/	/	/	/	/	1%
CCc1nn(CC(=O)Nc2ccc(NC(C)=O)cc2)c(=O)c2cc3sccc3n12	/	/	/	/	/	-1%
O=[N+]([O-])c1ccc(N=Nc2c(O)[nH]c3ccc(F)cc23)cc1	-8%	12%	56*	15%	44*	-21%
CCN(CC)c1cc(C)c2cc(NC(=O)/C=C/c3cc(OC)c(OC)c(OC)c3)ccc2n1	/	/	/	/	/	1%
CCOc1ccc(C(=O)C(c2ccccc2)N2CCOCC2)cc1 (stereo not given)	4%	12%	-12	22%	-3	18%
Cn1c(SCC(=O)c2ccc(-c3ccccc3)cc2)nnc1-c1ccco1	1%	-28%	29*	-5%	28*	0%
CCCCN(C)C(=O)C1CCN(Cc2ccc(OCc3ccccc3)cc2)CC1	-3%	-14%	+	32%	13	-6%
CC(=O)OCC(NC(=O)C(C)NC(=O)OC(C)(C)C)C1OC(n2ccc(=O)[nH]c2=O)C(OC(C)=O)C1OC(C)=O (stereo not given)	/	-1%	4	/	7	/
CC(=O)c1cccc(NC(=O)c2cnn(-c3ccccc3)c2C)c1	1%	?	90*	-7%	45*	0%
CCOC(=O)c1nc(Nc2ccc(Nc3ccccc3)cc2)c2ccccc2n1	10%	-10%	15	24%	2	0%
SMILES	LmPK inhibitor	Giardia FBPA inh	Shiga toxin inh	RE007 growth inh	Cycloheximide cs	Tb PYK inh
COc1cc(C(=O)N2CCN(C(=O)c3cc(-c4ccccc4)n[nH]3)CC2)cc(OC)c1OC	-4%	-1%	-2	-3%	8	11%
COc1ccc(C(=O)CC(=O)c2ccccc2O)cc1OC	-2%	4%	79*	6%	34*	-5%
O=C(/C=C/c1ccc(Cl)cc1Cl)Nc1cccc(S(=O)(=O)NC2=NCCC2)c1	2%	0%	44	19%	14*	-18%
Cc1cccc(CS(=O)(=O)CC2Nc3ccc(C(=O)NCc4ccccc4Cl)cc3NC2=O)c1 (stereo not given)	/	/	/	/	/	-4%
NC(=O)NC(CC(=O)N1CCc2ccccc2C1)c1ccc(Cl)cc1 (stereo not given)	-2%	7%	-5	3%	-1	1%
COc1ccc(NC(=O)COC(=O)/C=C/C(=O)OCC(=O)Nc2ccc(OC)c(Cl)c2)cc1Cl	1%	0%	10	/	6	-17%
CC(C)NS(=O)(=O)c1ccc2nc(NC(=O)c3cncc(Br)c3)sc2c1	/	/	/	/	/	6%
CC(C)(C)c1ccc(C(=O)NCCCNC(=O)c2ccco2)cc1	10%	2%	4	-7%	-2	0%
Cc1ncoc1C(=O)Nc1ccc(Oc2ccccc2)cc1	-16%	-1%	153*	0%	54*	-10%
O=C(OCC#CCSc1nnc(-c2cccc3ccccc23)o1)c1ccco1	-1%	/	6	-6%	13	2%
CCOC(=O)c1sc(=S)n(-c2ccc(F)c(F)c2)c1N	5%	2%	12	-2%	-2	-28%
Cc1cccc(-c2noc(CN(C)C(=O)c3ccoc3C)n2)c1	1%	-9%	60*	-10%	11	1%
CCN(CC)C(=O)CCSc1nnc(-c2ccncc2)o1	-4%	1%	-7	7%	-3	-13%
C/C(=N\NC(=O)c1ccc(C)cc1C)c1ccc2c(c1)OCO2	2%	1%	67*	4%	26*	-3%
CCN(CC)C(=O)Cn1ncc2c([nH]c3ccc(C)cc32)c1=O	/	/	/	/	/	-3%
O=C(Cc1ccccc1)N/N=C/c1ccc([N+](=O)[O-])s1	4%	-1%	111*	-24%	35	-9%
CN(C)S(=O)(=O)c1ccc(C(=O)Nc2ccc(-n3nncc3-c3ccccc3)cc2)cc1	/	/	/	/	/	1%
CCc1nc2ccc(C(=O)NCc3ccc(N(C)C)cc3)cc2nc1CC	/	/	/	/	/	3%
N/C(=N\N=C\c1ccc(Br)o1)c1nonc1N	-21%	1%	82*	-6%	47*	-1%
Cc1cc(-c2ccccc2)n2nc(N)nc2n1	-3%	7%	-6	7%	-5	-4%
CC(C)OC(=O)c1ccc(Cn2nnc3ccccc3c2=O)cc1	3%	-1%	89*	2%	27*	-1%
O=C(O)c1cccc(NC(=O)c2ccc(Cl)c(S(=O)(=O)N3CCCCCC3)c2)c1	3%	12%	101*	1%	50*	-4%
Cc1[nH]n(-c2ccccc2)c(=O)c1C(C[N+](=O)[O-])c1ccc(Cl)cc1 (stereo not given)	1%	?	-5	28µM*	0	-5%
Cc1ccc(C(=O)Cn2c(=N)n(N)c3ccccc32)cc1	-1%	-5%	81*	17%	46*	2%
Cn1c(-c2ccccc2)cc2ccccc21	1%	0%	2	-9%	7	-1%
